From PubChem
Only some compounds are listed: those with a hit (about 19% of all), similar ones and a draw of the others.
KB-3-1 tox – kills parental KB-3-1 adenocarcinoma cells; KB-3-1 viability, CellTiter-Glo ATP luminescence, 72 h; Potency, µM (series often up to 46.1 µM), hits mostly cytotoxic; hit rate 1.4% among 400,000; AID 1347075; note: nearly all actives have a fitted effect of over 60% in size
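Multi-concentration cytotoxicity screen in KB-3-1 cells grown in DMEM lacking phenol red with 10% FBS. After 72 h at 37 °C with compound, ATP-dependent luminescence was recorded.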
HT1080-NT tox – kills 2HG-producing HT-1080-NT fibrosarcoma cells; HT-1080-NT fibrosarcoma viability, CellTiter-Glo ATP luminescence, 48 h; Potency, µM (doses to about 46.1 µM), most hits filed as cytotoxic; hit rate 1.6% among 360,000; AID 686970;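 note: NT is the 2HG producing partner of a matched IDH1 knockdown line; nearly all actives have a fitted effect of over 55% in size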
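A 48-hour cytotoxicity screen used HT-1080-NT cells plated 2 hours before compound delivery. ATP-based CellTiter-Glo luminescence measured viability, normalized to DMSO and no-cell controls.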
TDP1 cell noCPT – qHTS for Inhibitors of human tyrosyl-DNA phosphodiesterase 1 (TDP1): qHTS in cells in absence of CPT | DT40 Tdp1-/- hTDP1 cells, no CPT, ATP luminescence, 48 h | Potency, µM (top dose mostly 46.2 µM), most hits filed as inhibitors | hit rate 15% among 420,000 | AID 686978, 2013; note: nearly all actives have a fitted effect of over 55% in size
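Growth kinetics read by CellTiter-Glo luminescence after ≥48 hr at 37 °C. Cells: DT40 Tdp1-/- stably carrying human TDP1, 400 per well, compound exposure in the absence of CPT (DMSO vehicle).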
TDP1 cell CPT – growth inhibition of DT40 Tdp1-/-;hTDP1 cells with camptothecin (screen for TDP1 inhibitors); chicken DT40 Tdp1-/-;hTDP1 cells + 20 nM CPT, ATP luminescence, 48 h; Potency, µM (highest dose often 46.2 µM), actives largely listed as inhibitors; hit rate 12% among 420,000; AID 686979; note: nearly all actives have a fitted effect of over 55% in size
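Chicken DT40 Tdp1-/- cells complemented with human TDP1, 400 cells/well, exposed to compounds plus 20 nM camptothecin for at least 48 h at 37 C; viability read as ATP content by CellTiter-Glo luminescence.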
HT1080 IDH1KD tx – kills HT-1080 cells with IDH1 knockdown | AID 686971 | Potency, µM (series often up to 46.1 µM), actives largely listed as cytotoxic | hit rate 2% among 360,000 | HT-1080 IDH1 knockdown viability, ATP luminescence, 48 h
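Luminescent ATP read-out (CellTiter-Glo, 10 min at room temperature) after 48 h compound exposure at 37 °C gave viability of IDH1-knockdown HT-1080 cells. Activity was normalised to DMSO and cell-free wells, then fitted as concentration-response curves.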
KB-V1 MDR tox – kills drug-selected multidrug resistant KB-V1 cells | Potency, µM (highest dose often 46.1 µM), most hits filed as cytotoxic | hit rate 3.4% among 400,000 | AID 1347076 | KB-V1 MDR cells viability, CellTiter-Glo, 72 h; note: nearly all actives have a fitted effect of over 60% in size
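Potencies derive from concentration-effect curves fitted to normalized luminescence (CellTiter-Glo) of KB-V1 cells treated for 72 h at 37 degrees C in phenol-red-free DMEM containing 10% FBS.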
Numbers stand for hits; . = inactive; ? = inconclusive; / = no result shown. Calls come from the whole dose curve; as a rule, active = well fitted curve in the direction sought with a large enough effect; inconclusive = small, poorly fitted or top-dose-only effect, or another doubt; inactive = no such curve, though single readings can be large; an effect the other way counts as inactive or inconclusive.

SMILES	KB-3-1 tox	HT1080-NT tox	TDP1 cell noCPT	TDP1 cell CPT	HT1080 IDH1KD tx	KB-V1 MDR tox
Clc1ccccc1-c1cnc2sc(NCc3ccc4c(c3)OCO4)nn12	.	?	15µM	?	?	.
COc1cccc(Nc2nc(C(N)CC(C)C)cs2)n1 (stereo not given)	.	?	?	16µM	16µM	.
COc1ccccc1C=NNC(=O)C(=O)NN=Cc1ccccc1OC	.	.	.	.	.	.
COc1ccc(CNC(=O)c2sc(=O)n(Cc3ccc(-c4ccccc4)cc3)c2C)cc1OC	?	.	12µM	12µM	?	9.2µM
Cc1ccc(CC(=O)OC(C)C(=O)NC2CCCCC2C)cc1C (stereo not given)	.	.	?	?	.	.
CC1=CC(=O)O[C@@H]1[C@@]1(C)C[C@H]2OC(=O)C[C@H]3[C@@H](C)C(=O)C(O)=C1[C@@]23CO	.	.	.	.	.	.
Cc1n[nH]c(C)c1C(=O)CC1(O)C(=O)N(CCc2ccccc2)c2ccc(Cl)cc21 (stereo not given)	.	.	23.1µM	?	.	.
C=CCOc1ccc(C(c2c(O)nc(SC)[nH]c2=O)c2c(O)nc(SC)[nH]c2=O)cc1	.	.	.	.	.	.
Cc1c(NC(=O)Nc2ccccc2C(F)(F)F)sc2nc3n(c(=O)c12)CCC(C)CC3 (stereo not given)	.	/	13µM	21µM	/	?
COc1cccc(-n2c(-c3ccco3)nc3nc4ccccc4nc32)c1	.	.	.	.	.	.
Fc1cccc(/C=N/Nc2cc(N3CCOCC3)ncn2)c1	.	.	.	.	.	.
COC(=O)c1ccc(C2=NOC(C)(c3nnc(Cc4ccccc4)o3)C2)cc1 (stereo not given)	.	.	.	.	.	.
Cc1ccc(-n2ncc3c2CCCC3NC(=O)c2ocnc2C)cc1C (stereo not given)	/	?	7.31µM	10.3µM	.	/
CCOC(=O)c1ccc(NC(=O)c2ccccc2[N+](=O)[O-])cc1	.	.	18.4µM	.	.	.
O=C(NCc1ccc(Cl)cc1)C1CCN(S(=O)(=O)c2ccc(N3CCCC3=O)cc2)CC1	.	.	?	10µM	.	.
CC1CCC(NC(=O)CNC(=O)Cc2cccc3ccccc23)CC1 (stereo not given)	.	.	?	?	.	.
COc1ccc(CC(=O)N/N=C/c2c(C)n(C)c3ccccc23)cc1OC	?	?	9.2µM	9.2µM	13µM	?
COC(=O)c1ccc(COC(=O)c2[nH]c(C)c(C(C)=O)c2C)o1	.	.	2.9µM	10µM	.	.
C=CCn1c(=O)c(C(=O)Nc2ccc(C)cn2)c(O)c2ccccc21	?	.	18µM	?	.	6.5µM
Cc1ccc(S(=O)(=O)N(C(=O)c2ccncc2)c2ccc(OC(=O)c3ccncc3)c3ccccc23)c(C)c1	.	?	3.7µM	4.6µM	?	.
CCOC(=O)c1cc2c(=O)n3ccccc3nc2n(CC2CCCO2)c1=NC(=O)c1cccc(C(F)(F)F)c1 (stereo not given)	.	/	.	.	/	.
Cc1ccc(NC(=O)Cn2cccc2C2=NC(c3ccccc3)CO2)cc1C (stereo not given)	?	.	?	?	.	14.6µM
CC(=O)c1ccc(-n2c(=O)[nH]c(=O)c3c(N)c(C(=O)c4ccc(Cl)cc4)sc32)cc1	.	21µM	3.7µM	?	23µM	.
CC(=O)c1cccc(Nc2c3c(nc4ccccc24)CCC3)c1	1.8µM	5.8µM	2.1µM	2.1µM	2.6µM	.
O=C1Nc2ccccc2CCc2ccccc21	.	.	.	.	.	?
CCOc1ccc(NC(=O)C2CCCN(c3nn4c(=O)cc(C)nc4s3)C2)cc1 (stereo not given)	.	.	.	.	.	.
Cc1ccc(S(=O)(=O)c2ncccc2[N+](=O)[O-])cc1	?	9.2µM	0.651µM	1.16µM	23.1µM	?
O=c1[nH]c(CN2CCN(c3ccccc3)CC2)nc2scc(-c3ccccc3)c12	?	.	5.2µM	13µM	.	9.2µM
O=C(CCCN1C(=O)c2cccc3cccc(c23)C1=O)N1CCN(c2ccccc2)CC1	.	.	?	?	.	.
CCC1CCCCN1C(=O)CSc1nc(N)cc(N)n1 (stereo not given)	.	.	.	.	.	.
